Results: PubChem BioAssay (NCI)
About 79,000 compounds went through this panel and 15% of them were active in at least one assay; those are over-represented in the sample as a whole. Calls of active or inactive are those of the source. Rule as the data show it: active = growth inhibition above about 70%; inactive = the rest.

How the values were obtained:
[1] = NCI Yeast Anticancer Drug Screen. Data for the rad52 strain (AID 147);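 also: 0% = growth of vehicle-treated control cultures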; details: S. cerevisiae rad52 mutant growth inhibition, hits give high values
Procedure, shortened: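 Screen used a yeast mutant impaired in DNA repair. After compound exposure, growth was measured. Values reflect inhibition compared with vehicle-treated cells.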

[2] = NCI Yeast Anticancer Drug Screen. Data for the wt1 strain (AID 149);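 also: 0% = growth of vehicle-treated wt1 cultures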; details: S. cerevisiae wt1 strain (SPY 50644) growth inhibition, hits give high values
Procedure, shortened: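 Measured: growth of wt1 yeast under compound versus vehicle treatment, reported as inhibition.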

[3] = NCI Yeast Anticancer Drug Screen. Data for the rad50EPP+ strain (AID 151);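 also: 0% = growth of vehicle-treated control cultures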; details: S. cerevisiae rad50 mutant strain, hits give high values
Procedure, shortened: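 Exposing the rad50EPP+ strain to each compound, growth was compared with vehicle-only cultures to give inhibition.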

[4] = NCI Yeast Anticancer Drug Screen. Data for the rad50 strain (AID 155);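 also: 0% = growth of vehicle-only cultures of the same strain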; details: S. cerevisiae rad50 strain growth inhibition, hits give high values
Procedure, shortened: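 Growth of the mutant yeast was measured after compound exposure and referenced to vehicle-treated cultures.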

[5] = NCI Yeast Anticancer Drug Screen. Data for the mec2-1 strain (AID 157); details: S. cerevisiae mec2-1 strain, hits give high values
Procedure, shortened: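 Readout is yeast growth inhibition, normalised to vehicle-treated controls, in the mec2-1 strain exposed to compound.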

[6] = NCI Yeast Anticancer Drug Screen. Data for the rad14 strain (AID 159);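 also: 0% = growth of vehicle-treated control cultures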; details: S. cerevisiae rad14 strain growth inhibition, hits give high values
Procedure, shortened: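 Here, inhibition of yeast growth was measured after compound exposure, using a strain with a genetic defect in DNA damage repair and vehicle-treated cultures as the reference.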

[7] = NCI Yeast Anticancer Drug Screen. Data for the sgs1 mgt1 strain (AID 161);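 also: 0% = growth of cultures given vehicle only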; details: S. cerevisiae sgs1 mgt1 strain, hits give high values
Procedure, shortened: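 Compounds are added to genetically altered yeast, and growth is compared with cultures given vehicle alone to give percent inhibition.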

[8] = NCI Yeast Anticancer Drug Screen. Data for the CLN2oe strain (AID 163);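 also: 0% = growth of vehicle-only control cultures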; details: S. cerevisiae CLN2oe strain, hits give high values
Procedure, shortened: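 Values reflect how much compound exposure reduced yeast growth, referenced to vehicle-exposed cells. Assay organism is a strain with a defined genetic change affecting cell-cycle control.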

[9] = NCI Yeast Anticancer Drug Screen. Data for the cln2 rad14 strain (AID 165);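 also: 0% = growth equal to vehicle treated cultures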; details: S. cerevisiae cln2 rad14 strain, hits give high values
Procedure, shortened: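 Relative to vehicle controls, growth inhibition of compound-treated cln2 rad14 yeast was recorded.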

[10] = NCI Yeast Anticancer Drug Screen. Data for the bub3 strain (AID 167); details: S. cerevisiae bub3 mutant strain, hits give high values
Procedure, shortened: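 Whole-cell yeast assay. The mutant strain was incubated with compounds, and growth inhibition was determined by comparison with vehicle-treated cells.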

[11] = NCI Yeast Anticancer Drug Screen. Data for the wt2 strain (AID 169);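 also: 0% = growth of vehicle-treated yeast cultures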; details: S. cerevisiae wt2 strain growth inhibition, hits give high values
Procedure, shortened: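 Values express reduction in yeast growth under compound treatment, referenced to vehicle-treated cells.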

[12] = NCI Yeast Anticancer Drug Screen. Data for the mlh1 strain (AID 171);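 also: 0% = growth of vehicle-treated control cultures of the same strain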; details: S. cerevisiae mlh1 strain growth inhibition, hits give high values
Procedure, shortened: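 Steps: expose the defined-mutant yeast strain to compound; expose a parallel culture to vehicle; measure growth; express compound effect as inhibition relative to the vehicle culture.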

[13] = NCI Yeast Anticancer Drug Screen. Data for the sgs1 strain (AID 173);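 also: 0% = growth of vehicle-only control cultures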; details: S. cerevisiae sgs1 mutant, hits give high values
Procedure, shortened: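 Treat defined-mutant yeast with compound; measure growth; calculate inhibition relative to vehicle-treated cells.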

[14] = NCI Yeast Anticancer Drug Screen. Data for the mlh1 rad18 strain (AID 175); details: S. cerevisiae mlh1 rad18 strain growth inhibition, hits give high values
Procedure, shortened: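 Test agents were incubated with a yeast strain of defined genotype (DNA damage repair defect). Inhibition of growth was derived by comparison with vehicle-exposed cultures.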

[15] = NCI Yeast Anticancer Drug Screen. Data for the rad18 strain (AID 177); details: S. cerevisiae rad18 mutant growth inhibition, hits give high values
Procedure, shortened: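 A genetically defined yeast mutant impaired in DNA damage repair was treated with test compounds, then its growth was measured against cultures receiving vehicle alone.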

[16] = at 5.0 µM (retest, dose inferred, filed as 0.5)
[17] = at 50.0 µM (retest, dose inferred, filed as 5.0)

Measured: growth inhibition

COC(=O)c1ccc(CCC2=CC(=O)C(Br)=CC2=O)cc1
active: [1]; at 100.0 µM 72% | [3]; at 100.0 µM 88% | [4]; [17] 99% | [5]; [17] 98% | [11]; at 33.0 µM 88% | [11]; at 100.0 µM 98% | [13]; at 100.0 µM 70% | [14]; [17] 99% | [14]; at 50.0 µM 91.8%
inactive: [1]; at 1.2 µM 17% | [1]; at 3.7 µM 35% | [1]; at 11.0 µM 47% | [1]; at 33.0 µM 52% | [2]; at 1.2 µM 4% | [2]; at 3.7 µM 3% | [2]; at 11.0 µM 4% | [2]; at 33.0 µM 12% | [2]; at 100.0 µM 28% | [3]; at 1.2 µM 2% | [3]; at 3.7 µM 37% | [3]; at 11.0 µM 42% | [3]; at 33.0 µM 62% | [4]; at 1.2 µM -3% | [4]; at 3.7 µM 14% | [4]; [16] 12% | [4]; at 11.0 µM 15% | [4]; at 33.0 µM 18% | [4]; at 50.0 µM 61.1% | [4]; at 100.0 µM 34% | [5]; at 1.2 µM -7% | [5]; at 3.7 µM -15% | [5]; [16] 44% | [5]; at 11.0 µM -12% | [5]; at 33.0 µM -12% | [5]; at 50.0 µM 68.2% | [5]; at 100.0 µM 19% | [6]; at 1.2 µM -6% | [6]; at 3.7 µM 1% | [6]; at 11.0 µM 5% | [6]; at 33.0 µM 8% | [6]; at 100.0 µM 54% | [7]; [16] 10% | [7]; [17] 0% | [7]; at 50.0 µM 20.3% | [8]; at 1.2 µM -11% | [8]; at 3.7 µM -5% | [8]; at 11.0 µM 10% | [8]; at 33.0 µM 7% | [8]; at 100.0 µM 35% | [9]; [16] 4% | [9]; [17] 14% | [9]; at 50.0 µM 38.7% | [10]; at 1.2 µM -20% | [10]; at 3.7 µM -11% | [10]; [16] 8% | [10]; at 11.0 µM -9% | [10]; at 33.0 µM -5% | [10]; [17] 6% | [10]; at 50.0 µM 23.1% | [10]; at 100.0 µM 29% | [11]; at 1.2 µM -12% | [11]; at 3.7 µM 7% | [11]; at 11.0 µM 39% | [12]; at 1.2 µM 0% | [12]; at 3.7 µM -4% | [12]; at 11.0 µM -5% | [12]; at 33.0 µM 5% | [12]; at 100.0 µM 56% | [13]; at 1.2 µM 8% | [13]; at 3.7 µM 26% | [13]; at 11.0 µM 34% | [13]; at 33.0 µM 35% | [14]; [16] 27% | [15]; at 1.2 µM -25% | [15]; at 3.7 µM -8% | [15]; at 11.0 µM -8% | [15]; at 33.0 µM -25% | [15]; at 100.0 µM 40%
